Measured values reported in the supplement of paper PMC12067926.
A number with no mark means an inactive call.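 Rule for the calls: active = growth AUC significantly below the DMSO wells by Dunnett test; inactive = the rest.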

The molecules below were run on Carnobacterium 1 (Carnobacterium gallinarum) (assay: relative growth (AUC of 72 h growth curve relative to DMSO control, dAUC) (ratio); higher = more growth (less inhibition), active = hit call of the paper). Conditions: 20 µM.
Protocol: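 Environmental bacterial isolates (Iceland stream sediment and Silwood Park soil) and whole stream-sediment communities were grown in LB from a 1:100 dilution with each pesticide at 20 µM (1% DMSO). A600 was read hourly for 72 h and the area under a spline-fitted growth curve (AUC) was computed. dAUC is the mean AUC of 3 biological replicates divided by the mean AUC of the DMSO controls. Significance was tested by Dunnett's test against the DMSO control.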

Compound | relative growth
CCCCC(C#N)(Cn1cncn1)c1ccc(Cl)cc1 (stereo not given) | 0.998
CCc1cc(C)cc(CC)c1-c1c(OC(=O)C(C)(C)C)n2n(c1=O)CCOCC2 | 1.01
COc1ncc(F)c2nc(S(=O)(=O)Nc3c(F)cccc3F)nn12 | 1.1
CCNc1nc(Cl)nc(NC(C)C)n1 | 1.18
CCCCN(CCCC)SN(C)C(=O)Oc1cccc2c1OC(C)(C)C2 | 1.51
C#CCN1C(=O)COc2cc(F)c(N3C(=O)C4=C(CCCC4)C3=O)cc21 | 0.92
Fc1ccc(Oc2ccnc3cc(Cl)cc(Cl)c23)cc1 | 1.13
CCC(C)c1ccccc1OC(=O)NC (stereo not given) | 1.11
O=C(NC(=O)c1c(F)cccc1F)Nc1ccc(Cl)cc1 | 0.911
CCC(C)(C)C(=O)OC1=C(c2ccc(Cl)cc2Cl)C(=O)OC12CCCCC2 | 1.13
N#Cc1c[nH]cc1-c1cccc2c1OC(F)(F)O2 | 1.07
O=C1C2CC=CCC2C(=O)N1SC(Cl)(Cl)Cl (stereo not given) | 1.19
CCCCCCCCCCCCNC(=N)N | 0.0114 (active)
CC(Oc1ccc(Oc2ncc(C(F)(F)F)cc2Cl)cc1)C(=O)O (stereo not given) | 1.23
Nc1c([N+](=O)[O-])ccc(Oc2ccccc2)c1Cl | 0.792
CC1(C)[C@H](/C=C(\Cl)C(F)(F)F)[C@@H]1C(=O)OC(C#N)c1cccc(Oc2ccccc2)c1 (stereo not given in full) | 1.38
OC(Cc1ccccc1Cl)(Cn1nc[nH]c1=S)C1(Cl)CC1 (stereo not given) | 0.829
Fc1ccc([C@]2(Cn3cncn3)O[C@H]2c2ccccc2Cl)cc1 (racemic) | 0.995
CCCSP(=O)(OCC)Oc1ccc(Br)cc1Cl (stereo not given) | 0.842
CNC(=O)/C=C(\C)OP(=O)(OC)OC | 0.926

Compound | relative growth
CS(=O)(=O)c1ccc(C(=O)C2C(=O)CCCC2=O)c([N+](=O)[O-])c1 | 1.44
N#Cc1sc2c(=O)c3ccccc3c(=O)c=2sc1C#N | 0.62
CCCC(Cn1cncn1)c1ccc(Cl)cc1Cl (stereo not given) | 1.13
CC1(C)C(C(=O)OC(C#N)c2cccc(Oc3ccccc3)c2)C1(C)C (stereo not given) | 1.18
CNC(=O)Oc1cccc(/N=C/N(C)C)c1 | 0.892
CC(C)(C)C(O)(CCc1ccc(Cl)cc1)Cn1cncn1 (stereo not given) | 0.864
COP(=S)(OC)Oc1ccc(SC)c(C)c1 | 1.08
O=C1C=C(N(Cc2ccc(Cl)nc2)CC(F)F)CO1 | 1.06
COC(=O)N(OC)c1ccccc1COc1ccn(-c2ccc(Cl)cc2)n1 | 1.36
CCOC(=O)CC(SP(=S)(OC)OC)C(=O)OCC (stereo not given) | 1.09
N#Cc1c(Cl)c(Cl)c(Cl)c(C#N)c1Cl | 1.11
COC(=O)N(C(=O)N1CO[C@@]2(C(=O)OC)Cc3cc(Cl)ccc3C2=N1)c1ccc(OC(F)(F)F)cc1 | 1.15
CCCC1COC(Cn2cncn2)(c2ccc(Cl)cc2Cl)O1 (stereo not given) | 0.835
COc1ccc(C(=CC(=O)N2CCOCC2)c2ccc(Cl)cc2)cc1OC (mixture of isomers) | 1.56
Cc1nc(N(C)C)nc(OC(=O)N(C)C)c1C | 0.883
N#CCNC(=O)c1cnccc1C(F)(F)F | 1.06
COP(=O)(NC(C)=O)SC (stereo not given) | 1.08
N#C/N=C1\SCCN1Cc1ccc(Cl)nc1 | 1.18
CC(C)(C)c1ccc(CSc2cnn(C(C)(C)C)c(=O)c2Cl)cc1 | 1.3
CC(C)N1C(=O)N(c2ccccc2)CS/C1=N\C(C)(C)C | 0.913
